Compound activity deposited in PubChem BioAssay by National Center for Advancing Translational Sciences (NCATS).
This is a sample that favours compounds with a hit; in the whole collection about 21% have one here.
Shiga toxin inh: blocks Shiga toxin action in Vero cells. Vero cells, Shiga toxin protein synthesis inhibition reporter. inhibition, % at 38.7 µM. 290,000 tested, 9.2% active. AID 2315; in the data active means inhibition mostly above about 28%, no sharp cut-off; inactive means mostly below about 43%; further: 0% is about no effect
Pf growth 48h: inhibits P. falciparum growth in the first generation, 48 h | 310,000 tested, 5.9% active | P. falciparum luciferase growth in erythrocytes, 48 h | Potency, µM (top dose mostly 28.7 µM), without a hit: top-dose activity change, negative = inhibition, hits mostly inhibitors; further: potency means the concentration at half of the fitted maximal effect; on the % scale 0 is the no-effect control and ±100 the full control effect
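Luciferase-expressing parasites in RBCs, 2% Hct / 0.1% parasitemia final; RPMI 1640 + 0.5% Albumax; 37 C, 5% CO2, one generation; luminescence read-out, lower signal = inhibition.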
NS1 function inh: inhibitors of influenza NS1 protein function. Potency, µM (series often up to 46.1 µM), for the others: top-dose activity, positive = more growth. 270,000 tested, 0.4% active. AID 2326; calls by dose curve; further: potency means the concentration at half of the fitted maximal effect; actives are rising curves; nearly all actives have a fitted effect of over 50% in size
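Recovery from NS1-induced slow growth read by OD600 in budding yeast switched to galactose assay medium (pH 6.0, -URA) at 1:100 dilution. Compound 23 nl per well; the matching strain lacking NS1 serves as control.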
Giardia FBPA inh: Giardia lamblia aldolase inhibition; 290,000 tested, 0.71% active; A8B2U2; purified Giardia FBPA; Potency, µM (top dose mostly 59.6 µM), for the others: at the top dose activity, negative = inhibition, usual class: inhibitors; AID 2451; further: potency means the concentration at half of the fitted maximal effect; on the % scale 0 is the no-effect control and ±100 the full control effect; nearly all actives have a fitted effect of over 55% in size
Target sequence (A8B2U2 whole entry, looked up): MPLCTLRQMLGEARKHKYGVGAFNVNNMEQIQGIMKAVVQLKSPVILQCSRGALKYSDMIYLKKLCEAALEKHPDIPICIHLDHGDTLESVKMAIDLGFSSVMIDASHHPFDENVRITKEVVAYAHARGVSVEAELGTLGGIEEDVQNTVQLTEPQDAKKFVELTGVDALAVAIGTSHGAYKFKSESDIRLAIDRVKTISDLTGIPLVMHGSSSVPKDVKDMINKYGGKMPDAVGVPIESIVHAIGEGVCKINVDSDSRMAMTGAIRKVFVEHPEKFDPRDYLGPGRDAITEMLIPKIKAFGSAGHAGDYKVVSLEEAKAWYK
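Giardia FBPA (40 nM reagent) was preincubated 10 min at RT with compound (up to 57.5 uM final), then substrate plus GAPDH/TPI/NAD/arsenate coupling system with diaphorase/resazurin was added; resorufin fluorescence (525/598 nm) was read after 20 min.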
Pf growth 96h: P. falciparum growth inhibition at 96 hours; P. falciparum luciferase reporter growth, 96 h; Potency, µM (series often up to 28.7 µM), for the others: at the highest dose activity change, negative = inhibition, actives largely listed as inhibitors; 320,000 tested, 6.9% active; further: potency means the concentration at half of the fitted maximal effect; on the % scale 0 is the no-effect control and ±100 the full control effect
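Two-generation exposure (96 h) targets delayed-death phenotype. Reporter parasites carrying integrated firefly luciferase, in red cells at 2% hematocrit and 0.05% parasitemia final, kept at 37 C, 5% CO2; luminescence loss indicates inhibition.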
Cycloheximide cs: counter-screen for Shiga toxin inhibitors: cycloheximide protein synthesis inhibition | cell reporter, cycloheximide protein synthesis inhibition counterscreen | max response, % | 300,000 tested, 12% active | AID 2314; in the data active means max response mostly above about 13%, no sharp cut-off; inactive means mostly below about 14%; further: read at 38.3 µM for the half of the compounds with a filed dose; 0% is about no effect
Numbers without * were called inactive; ? = inconclusive; . = no result shown; [ ] = remark or other dose. Unless noted, the call rests on the fitted dose curve; in most records, active means well fitted curve in the direction sought with a large enough effect; inconclusive means small, poorly fitted or top-dose-only effect, or another doubt; inactive means no such curve, though single readings can be large; an effect the other way counts as inactive or inconclusive.

SMILES	Shiga toxin inh	Pf growth 48h	NS1 function inh	Giardia FBPA inh	Pf growth 96h	Cycloheximide cs
N#CC1(NC(=O)CSc2nnc(-c3ccccc3F)n2N)CCCCC1	.	13%	.	.	13%	.
CCc1nnc(NC(=O)[C@@H](NC(=O)c2cccc(S(=O)(=O)N(CC)CC)c2)C(C)C)s1	-19	1.7µM*	11%	36%	.	5
COc1ccc(C(c2nnnn2C2CCCCC2)N2CCN(c3ccccc3)CC2)cc1 (stereo unspecified)	-18	10µM*	-6%	1%	157%	-8
CC(C)(C)c1cc(C(=O)N/N=C/c2ccco2)n[nH]1	43	89%	5%	1%	-13%	33*
Cc1ccccc1-c1ccc(/C=C2/SC(N3CCOCC3)=NC2=O)o1	13	10µM*	2%	-6%	?	-2
CCCNC(=O)N1[C@H]2CC[C@@H]1C(C(=O)OC)=C(c1ccc(F)cc1F)C2	.	39%	.	.	29%	.
CCN1CCN(c2ccc(S(=O)(=O)N3CCOCC3)cc2NC(=O)CCSC)CC1	.	?	.	.	-15%	.
O=C(CSc1nc2ccc(Cl)cc2[nH]1)c1c[nH]c2ccccc12	6	-10%	3%	-10%	14%	8
CCC(C)Sc1cc(C(F)(F)F)c(C(=O)Nc2ccc(Cl)cc2)cn1 (stereo unspecified)	3	?	3%	-4%	?	8
CCCN(CCC)C(=O)Cc1coc2ccc3ccccc3c12	-11	12µM*	-6%	4%	.	15
Cc1oc(-c2cccs2)nc1CN1CCN(C(C)C)C(CCO)C1 (stereo unspecified)	-6	98%	-2%	3%	10µM*	-3
CCN(CC)CCNC(=O)C(=O)Nc1ccc2c(c1)N(S(=O)(=O)c1cccs1)CCC2	.	15µM*	.	.	?	.
O=C(c1cnn2c(C(F)(F)F)cc(-c3cccs3)nc12)N1CCN(Cc2ccccc2)CC1	-10	2.3µM*	-43%	1%	?	-3
CCCCP(=O)(O)c1ccccc1	2	25%	14%	13%	?	-4
O=C(c1ccccc1)C1CCCN(Cc2nc(-c3cnccn3)no2)C1 (stereo unspecified)	19	-12%	0%	-3%	5.2µM*	-4
COCC(=O)N1CCC(n2nnc3cc(C(F)(F)F)ccc32)CC1	-4	20%	-1%	2%	5.2µM*	6
COC(=O)CSc1nc2ncc(Cl)cc2[nH]1	-6	25%	0%	?	13µM*	-1
COc1ccc(N2C(=O)NC3CC2(C)Oc2ccc(Cl)cc23)cc1OC (stereo unspecified)	-1	?	-13%	-1%	.	-3
COc1cc2c(cc1OC)Cc1cc(OC)c(OC)cc1Cc1cc(OC)c(OC)cc1C2	.	.	.	7%	.	.
COc1ccc(C(C)=O)cc1COC(=O)Cc1cc(OC)c(OC)c(OC)c1	-10	-2%	-5%	9%	-1%	-2
CC1(C)CC(NC(=O)c2cc(COc3cccc(C(F)(F)F)c3)on2)CCO1 (stereo unspecified)	48*	3%	-7%	12%	?	29*
CC(=O)N1CCC(N(CCN2CCOCC2)C(=S)Nc2ccc(C)cc2C)CC1	-13	36%	.	-15%	-2%	8
Cn1c(C(=O)Nc2ccccc2)cc2sccc21	50	84%	-109%	-16%	19%	26*
Cc1cc(C)c(OCC(=O)Nc2cccc(O)c2)cc1C	59*	191%	-9%	1%	3%	28*
CCCC(=O)OC/C(O)=C(\C#N)c1nc2ccccc2[nH]1	5	-6%[5.75 µM]	0%	?	?	-1
SMILES	Shiga toxin inh	Pf growth 48h	NS1 function inh	Giardia FBPA inh	Pf growth 96h	Cycloheximide cs
Cn1c(=O)[nH]c(=O)c2c1nc(N1CCCCC1)n2CC(O)COc1ccc([N+](=O)[O-])cc1 (stereo unspecified)	45	-12%	1%	-1%	9.3µM*	-2
O=C(Nc1ccc(C(=O)N2CCCCC2)cc1)c1ccccc1Cl	13	5%	-5%	.	?	-2
CCCCn1cnc2c(cnn2-c2ccc(Cl)cc2)c1=O	18	96%	-1%	2%	-5%	11*
CCc1ccc2c(CN(CC)Cc3nc4ccccc4c(=O)[nH]3)cc(=O)oc2c1	6	?	-3%	-24%	82%	4
Cc1ccc(NC(=O)Cn2nnc(C(=O)Nc3ccc(C)c(C)c3)c2N)cc1	4	7%	9%	7%	9.3µM*	15*
CCN(CC)c1ccc(C(=O)N/N=C/c2ccc(OC)cc2OC)cc1	10	?	.	1%	-24%	12
CC(=O)N1CC(=O)N(Cc2ccccc2)/C(=C/c2ccccc2)C1=O	-8	-19%	.	-4%	45%	-2
Cn1c(=O)cc(OCC(=O)NCc2ccccn2)c2ccccc21	-5	2%	2%	-6%	.	5
COc1cc(CCCN2CCNC[C@@H]2Cc2ccc(O)cc2)cc(OC)c1OC	.	?	.	.	7%	.
S=C1NC2(CCCCC2)NC12CCCCC2	15	?	7%	-5%	?	-2
COc1ccc2[nH]c(C)c(CCN(Cc3cccs3)C(=S)Nc3cccc(F)c3)c2c1	28	0.37µM*	?	?	0.74µM*	18
Cc1ccccc1Cn1c(=O)n(CC2CCC(C(=O)NCCc3ccccc3)CC2)c(=O)c2ccccc21 (stereo unspecified)	8	21%	0%	4%	44%	-1
CCCc1cc(=O)n2[nH]c(NCc3c(F)cccc3Cl)nc2n1	29	0%	0%	-7%	12µM*	4
COCCCn1c(=N)c(C(=O)NCc2ccc3c(c2)OCO3)cc2c(=O)n3cccc(C)c3nc21	.	.	7%	.	.	.
CCOC(=O)N1CCN(C(=O)c2sc3nc(-c4ccc(F)cc4)cn3c2C)CC1	-11	.	-8%	-1%	-5%	-5
CCC(C)c1ccc(S(=O)(=O)N2CCN(C(C)CC(=O)O)CC2)cc1 (stereo unspecified)	-4	10%	.	?	13%	-2
Cc1ccc(C(=O)NS(=O)(=O)c2ccc(N=NN(C)C)cc2)cc1	-2	9%	5%	-1%	?	5
O=C(CCc1nnc(CCCCc2ccccc2)o1)N1CCC(N2CCCC2)CC1	12	?	2%	-2%	15%	-7
COc1ccc(C(=O)c2c[nH]c3ccccc23)cc1	65*	44%	-13%	-4%	?	61*
N#CC(C#N)=Cc1cc(O)c(O)c(O)c1	.	7.6µM*	16%	16µM*	11µM*	.
CN(c1cccc(NC(=O)CN(c2cccc(F)c2)S(C)(=O)=O)c1)S(C)(=O)=O	-3	6%	.	0%	-1%[5.75 µM]	-1
CCN(CC)c1ccc(NC(=O)c2ccc3c(c2)OCO3)cc1	58*	-3%	3%	3%	?	55*
Nc1nc(Cl)cc(Oc2ccc(Cl)cc2)n1	7	38%	.	3%	137%	16
CC1=NN(c2ccccc2)C(=O)/C1=C/C=C/c1ccccc1	10	?	-8%	-5%	?	-1
CC(C)c1nnc(NC(=O)c2cccc(-n3cnnn3)c2)s1	-5	17%	14%	?	55%	-3
Cc1n(CC(=O)c2ccc(F)cc2)c2ccccc2[n+]1C	-8	3.7µM*	.	4%	?	-1
NC(=O)C1CCN(c2nc(-c3cccc(Br)c3)cs2)CC1	.	?	.	.	-27%	.
